Data reported in PubChem BioAssay AID624331 (National Center for Advancing Translational Sciences (NCATS), 2012).
Records with an inconclusive call do not appear. Where a call stands in place of a potency, no number is given. Active and inactive are the calls of the source. Calls follow the shape of the dose curve; as a rule, active = well fitted activation curve with a large enough effect; inconclusive = small, poorly fitted or top-dose-only effect; inactive = no such curve, though single readings can be large or run the other way.

Assay: qHTS assay for re-activators of p53 using a Luc reporter: Hit Validation with no p53 Expressed
Settings: p53-null cells, luciferase reporter counter-screen; series mostly up to 46.1 µM
From the text: The p53 tumor suppressor plays a key role in suppression of tumorigenesis and in human carcinogenesis. It is frequently found inactivated in human cancers, mainly by point mutation. These point mutations are found in a wide variety of human cancers and a majority of them affect the DNA binding domain of the protein. The point mutations either alter native p53 conformation or abolish DNA contact. Additionally, cancer cells with p53 mutations are more resistant to chemo-radiation therapies.
This counter screen was run against the hits identified from the primary screen. It uses a cell line that was not transfected with p53. Compounds that show activity in this counter screen show unspecific activation of the assay system and are excluded from further consideration.
NIH Chemical Genomics Center [NCGC]
NIH Molecular Libraries Probe Production Centers Network [MLPCN]
Assay Provider (PI): Yi Sung, University of Michigan at Ann Arbor
5ul of 1000 cells per well are dispensed in all wells except column 4, into white solid-bottom TC-treated Kalypsys plates. The cells are kept in Opti-MEM and supplemented with 10% FBS and dispensed using a Multidrop (Thermo). Then using the Kalypsys pin-tool, 23nl of compounds are pinned. The compounds are starting concentration at 10mM, with 1:5 dilution, 4 points, and the control compound nocodazole is pinned in column 1 at 25mM, 1:3 dilution, in duplicate, 25mM nocodazole is pinned in column 2. Please note, all concentrations are working concentrations. 5ul of 1pM purified luciferase enzyme is dispensed using the Kalypsys dispenser in column 4. Plates are incubated for 24 hrs at 37 deg C, 5% CO2, and 95% humidity. Then 4ul of the detection reagent Amplite (ABD Bioquest) is added using the Kalypsys dispenser. Plates are incubated for 10 min at ambient room temperature and are then read on the ViewLux (Perkin Elmer) using a clear filter for a luminescent read-out.
In the case of `Clc1ccc(OCc2nc(-c3ccccn3)no2)c(Br)c1`, the Potency is reported as “inactive”.
For `Cc1cc(Oc2ccccc2)nc(-c2ccccc2O)n1`, the Potency was “inactive”.
For `CCOC(=S)SCC(=O)Nc1nc(-c2ccc(Br)cc2)cs1`, the Potency was “inactive”.
In the case of `CN(C)CCN(CC1CCCN(Cc2ccccc2F)C1)C(=O)c1ccc(F)cc1` (stereo not given), the Potency is reported as “inactive”.
For `O=C(CCc1nc(-c2ccccc2F)no1)NC1CCCCCC1`, the Potency was “inactive”.
For `Cc1ccc(NC2=C(Cl)C(=O)c3ccccc3C2=O)cc1`, the Potency was “inactive”.
For `CCCCn1c(SCC(=O)N2CCCC2=O)nc2cc(S(N)(=O)=O)ccc21`, the Potency was “inactive”.
In the case of `Cc1ccc(NC(=O)/C=C/c2ccc([N+](=O)[O-])s2)c(C)c1`, the Potency is reported as “inactive”.
With `Cc1cccc(NC(=O)c2ccccn2)c1C` the Potency was “inactive”.
With `Cc1ccc(NC(=O)/C(Cl)=C/c2ccccc2)cc1C` the Potency was “inactive”.
For `Cc1ccsc1/C=N/Nc1nc2ccccc2[nH]1`, the Potency was “inactive”.
With `C=CCOc1c(Br)cc(CNCCCN2CCOCC2)cc1OC` the Potency was “inactive”.
In the case of `COc1cc(NC(=O)C(C)C)ccc1NC(=O)c1ccco1`, the Potency is reported as “inactive”.
With `O=C(Nc1nc2ccccc2s1)c1ccc2c(c1)OCO2` the Potency was “inactive”.
For `CC1Cc2ccccc2N1C(=O)COC(=O)C1(c2ccccc2F)CCCC1` (stereo not given), the Potency was “inactive”.
For `COc1ccc([N+](=O)[O-])cc1NC(=O)C1CCCCC1C(=O)O` (stereo not given), the Potency was “inactive”.
With `O=C(COC(=O)c1cn(-c2ccccc2)nc1-c1ccc(F)cc1)Nc1ncc(Cl)cc1Cl` the Potency was “inactive”.
In the case of `OCc1cc(Br)ccc1OCc1nc2ccccc2s1`, the Potency is reported as “inactive”.
In the case of `Oc1ccccc1-c1cc(-c2ccccc2)n[nH]1`, the Potency is reported as “inactive”.
With `Oc1ccc(N=Cc2c(O)ccc3ccccc23)cc1` the Potency was “inactive”.
In the case of `CCOc1ccc(NC(=O)C(c2ccccn2)N(C(=O)CCl)c2ccc(OC)cc2)cc1` (stereo not given), the Potency is reported as “inactive”.
In the case of `Cc1ccc(/C=C(\C#N)C(=O)NCC2CCCO2)o1` (stereo not given), the Potency is reported as “inactive”.
With `O=C(Nc1cccc(O)c1)C(=O)Nc1ccccn1` the Potency was “inactive”.
For `CCOP(=O)(OCC)C(NC(=O)Nc1ccccc1)C(N)=O` (stereo not given), the Potency was “inactive”.
With `Cc1nc(SCC(=O)Nc2nccs2)c(C#N)c(C)c1C` the Potency was “inactive”.
With `NNc1nc(-c2ccccc2)nc2sc3c(c12)CCCC3` the Potency was “inactive”.
With `O=C(CNS(=O)(=O)c1cccc(Cl)c1)Nc1ccc(-c2nc3ccccc3s2)cc1` the Potency was “inactive”.
With `Cc1csc(NC(=O)/C=C/c2ccc(C)o2)n1` the Potency was “inactive”.
In the case of `Cc1noc(C)c1C(=O)Nc1nc(-c2ccc(F)cc2)cs1`, the Potency is reported as “inactive”.
For `O=C(Nc1ccccc1Br)c1ccc(OC(=S)N2CCOCC2)cc1`, the Potency was “inactive”.
For `CC(C)N1C(=O)CN(C2CCCCCC2)C(=O)C1c1ccccc1F` (stereo not given), the Potency was “inactive”.
In the case of `O=C(CCS(=O)(=O)c1ccccc1)Nc1ccc(-c2nc3ccccc3s2)cc1`, the Potency is reported as “inactive”.
With `CNc1nnc(SCC(=O)c2cc(C)n(C3CC3)c2C)s1` the Potency was “inactive”.
In the case of `O=C(N/N=C(\c1ccccc1)c1cccnc1)c1cccc(F)c1`, the Potency is reported as “inactive”.
In the case of `Cc1cccc(NC(=O)c2oc3c(c2C)C(=O)CC(C)(C)C3)n1`, the Potency is reported as “inactive”.
With `O=C(NC(=S)NCCc1ccccc1)C1CCCCC1` the Potency was “inactive”.
With `Cc1ccc(NC(=O)C2CCCO2)cc1[N+](=O)[O-]` (stereo not given) the Potency was “inactive”.
With `O=C(CCS(=O)(=O)c1ccccc1)Nc1nc2c(s1)CCCC2` the Potency was “inactive”.
In the case of `S=C(Nc1ccccc1)Nc1nc2ccccc2n1CCOc1ccc(Br)cc1`, the Potency is reported as “inactive”.
With `Cc1ccc(C(=O)Nc2ccc(Cl)cn2)cc1` the Potency was “inactive”.
